Structures are written as SMILES. The source made the active and inactive calls. Rule for the calls: active = hit-call score of the fitted dose curve at least 0.9, where 1 is the maximum; inactive = score below 0.9.

Here are results for 38 compounds from PubChem BioAssay (EPA / NIEHS).

Read-out in this test: Secreted IgG (sIgG), gene 3500
Kind of test: BSK_BT_sIgG: BioMAP Diversity Plus: BT Assay for Secreted IgG (sIgG) Biomarker Activity (AID 2284226). Conditions: primary human B cells with PBMC. The procedure:
BSK_BT is a cell-based, multiplexed-readout assay that uses B cell and peripheral blood mononuclear cells, a human vascular primary cell co-culture, with measurements taken at 24 hours after chemical dosing in a microplate: 96-well plate.BSK_BT_sIgG is an assay component measured in the BSK_BT assay. It measures secreted IgG related to regulation of gene expression using ELISA technology.Data from the assay component BSK_BT_sIgG was analyzed at the endpoint, BSK_BT_sIgG, in the positive analysis fitting direction relative to DMSO as the negative control and baseline of activity. Using a type of cytokine quantitation reporter, gain or loss-of-signal activity can be used to understand protein changes. To generalize the intended target to other relatable targets, this assay endpoint is annotated to the 'immunoglobulin' intended target family, where the subfamily is 'IgG'.
The levels of cell surface (or secreted, indicated by the prefix "s") biomarker endpoints were measured by ELISA. Overt cytotoxicity to cells in confluent adherent cultures (all systems other than the BT system) was assessed by measuring total protein levels using sulforhodamine B (SRB) staining in parallel cultures at the time of biomarker measurements, indicated as SRB endpoints. For proliferation assays for adherent cell types, individual cell types are cultured at sub-confluence and relative cell numbers quantified by SRB staining at time points optimized for each system (48 h: 3C and CASM3C systems; 72 h: BT and HDF3CGF systems; 96 h: SAg system). SRB was performed by staining cells with 0.1% SRB after fixation with 10% TCA and reading wells at 560 nm.Viability and proliferation of PBMC (T cells) was quantified by Alamar Blue reduction for the SAg and BT systems. For PBMC viability (referred to as PBMC Cytotoxicity within the assay endpoint names), cells were plated (75,000/well in a 96-well plate) and then chemical samples added for 1 h before addition of activators, SEB and TSST-1 (20 ng/mL final concentration each). Cells were incubated for 90 h. Then, Alamar Blue (20 uL/well) (Invitrogen, Cat DAL1100) was added for 6 h, and the plates were read with a fluorescence microplate reader at 546/580 nm (excitation/emission). For PBMC proliferation, cells were plated and activated as above but incubated for only 16 h prior to addition of Alamar Blue. Plates were read after 6 h.
With `COc1ccc(OC)c(N=Nc2c(O)ccc3ccccc23)c1`, the AC50 (as a rule, the concentration giving half of the maximal activity seen) is 9.86 µM (active). `c1ccc(CCc2ccccc2)cc1`: the result was inactive. For the compound `O=C1OC[C@H](Cc2cccc(O)c2)[C@H]1Cc1cccc(O)c1`, the result was inactive. For `CSCCC=O`, the outcome was inactive. For the compound `CC(=O)c1c(C)c([N+](=O)[O-])c(C(C)(C)C)c([N+](=O)[O-])c1C`, the AC50 is 30.5 µM (active).

For the compound `c1ccc2cc(Nc3ccc(Nc4ccc5ccccc5c4)cc3)ccc2c1`, the result was inactive. On to `C=C(C)C(=O)OCCOCCOCCOC(=O)C(=C)C`, for which the outcome was inactive.

Consider `C=C(C)C(=O)OCC(CC)(COC(=O)C(=C)C)COC(=O)C(=C)C`, for which the AC50 is 3.08 µM (active).

`CCCCCC(C=O)=Cc1ccccc1`: the AC50 is 26.9 µM (active). For the compound `Oc1c(Cl)cc(Cl)c(Cl)c1Cc1c(O)c(Cl)cc(Cl)c1Cl`, the AC50 is 0.993 µM (active).

Turning to `O=C1c2ccccc2C(=O)c2c(O)ccc(O)c21`, the AC50 was 0.36 µM (active).

In the case of `O=C1OC2(c3ccccc31)c1ccc(O)c(Br)c1Oc1c2ccc(O)c1Br`, the result was inactive.

On to `Clc1cc(Cl)c(-c2c(Cl)c(Cl)cc(Cl)c2Cl)cc1Cl`, for which the outcome was inactive. Regarding `CC(=O)C1(C)CC2=C(CCCC2(C)C)CC1C` (stereo not drawn), the concentration at half-maximal activity (AC50) is 28.8 µM (active).

Regarding `CN(C)C(=O)Nc1ccc(Oc2ccc(Cl)cc2)cc1`, the AC50 is 20 µM (active). Turning to `CCCCOC(=O)CCCCCCCC(=O)OCCCC`, the result was inactive. Consider `CS(=O)(=O)c1ccc(C2=C(c3ccccc3)C(=O)OC2)cc1`, for which the outcome was inactive.

Turning to `CC=Cc1ccc(OCC)c(O)c1`, the AC50 is 12.9 µM (active). Take `CCCCN(CCCC)C(=O)N(CCCC)CCCC`: the AC50 was 14.6 µM (active).

With `CN(c1nccc(=O)[nH]1)C1CCN(c2nc3ccccc3n2Cc2ccc(F)cc2)CC1`, the AC50 was 14.6 µM (active). `C=C(C)[C@H]1CC=C(C)C(=O)C1`: the outcome was inactive. Consider `COc1cc(Cl)c(OC)cc1N`, for which the outcome was inactive.

On to `COc1ccc(CCN2CCC(Nc3nc4ccccc4n3Cc3ccc(F)cc3)CC2)cc1`, for which the AC50 was 3.17 µM (active). In the case of `CC1(C)C2=CCCC(C)(C)[C@]23CC[C@H]1C3`, the AC50 is 20 µM (active). In the case of `CN(C)C(=S)SC(=S)N(C)C`, the AC50 was 0.244 µM (active). For the compound `IC(I)I`, the outcome was inactive. As to `CC(=O)Nc1ccc(C(=O)CCl)cc1`, the AC50 is 2.21 µM (active). Regarding `CC(C)(N=C=O)c1cccc(C(C)(C)N=C=O)c1`, the result was inactive. `CCN(CC)C(=O)N(CC)CC`: the result was inactive. As to `CC(C)(C)CC(C)(C)c1ccc(OCCOCC[N+](C)(C)Cc2ccccc2)cc1`, the AC50 was 1.57 µM (active). As for `Cc1cc(CCC(=O)OCCOCCOCCOC(=O)CCc2cc(C)c(O)c(C(C)(C)C)c2)cc(C(C)(C)C)c1O`, the result was inactive. On to `CCC(C)c1cc([N+](=O)[O-])cc([N+](=O)[O-])c1OC(=O)OC(C)C` (stereo not drawn), for which the AC50 was 11.1 µM (active). Turning to `c1ccc(Oc2ccccc2)cc1`, the outcome was inactive. Take `C=C(C)C(=O)OCCOCCOCCOCCOC(=O)C(=C)C`: the concentration at half-maximal activity (AC50) is 20 µM (active). Take `C1=CC2C3C=CC(C3)C2C1` (stereo not drawn): the result was inactive. As for `C[C@@H]1CCN(C(=O)[C@H](CCCN=C(N)N)NS(=O)(=O)c2cccc3c2NC[C@H](C)C3)[C@@H](C(=O)O)C1`, the outcome was inactive. Regarding `CCCCCCCCCCCCCCCC(=O)OC/C=C(C)/C=C/C=C(C)/C=C/C1=C(C)CCCC1(C)C`, the AC50 was 20 µM (active). Regarding `CC(C=O)Cc1ccc(C(C)(C)C)cc1` (stereo not drawn), the outcome was inactive.
